According to article PMC11006913:
Residue numbers refer to the chain shown, from its start.

Tests used:
Test in all cases: PBM; 200 nM protein, PBS
Conditions in all cases: dsDNA, one strand shown
SIX6 [1] = biological target: T1, SIX6 (Homo sapiens, UniProt O95475 114-200, L167I)
T1 sequence: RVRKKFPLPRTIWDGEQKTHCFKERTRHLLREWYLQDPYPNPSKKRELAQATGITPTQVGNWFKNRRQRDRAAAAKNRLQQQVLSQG

SIX6 [2] = biological target: T2, SIX6 (Homo sapiens, UniProt O95475 114-200, L143V)
T2 sequence: T1 sequence with L30V, I54L

SIX6 [3] = biological target: T3, SIX6 (Homo sapiens, UniProt O95475 114-200, H141N)
T3 sequence: T1 sequence with H28N, I54L

SIX6 [4] = biological target: T4, SIX6 (Homo sapiens, UniProt O95475 114-200, T165P)
T4 sequence: T1 sequence with T52P, I54L

SIX6 [5] = biological target: T5, SIX6 (Homo sapiens, UniProt O95475 114-200, L167M)
T5 sequence: T1 sequence with I54M

SIX6 [6] = biological target: T6, SIX6 (Homo sapiens, UniProt O95475 114-200, L143M)
T6 sequence: T1 sequence with L30M, I54L

SIX6 [7] = biological target: T7, SIX6 (Homo sapiens, UniProt O95475 114-200, L143I)
T7 sequence: T1 sequence with L30I, I54L

SIX6 [8] = biological target: T8, SIX6 (Homo sapiens, UniProt O95475 114-200, T165G)
T8 sequence: T1 sequence with T52G, I54L

SIX6 [9] = biological target: T9, SIX6 (Homo sapiens, UniProt O95475 114-200, T139Q)
T9 sequence: T1 sequence with T26Q, I54L

SIX6 [10] = biological target: T10, SIX6 (Homo sapiens, UniProt O95475 114-200, T165A)
T10 sequence: T1 sequence with T52A, I54L

SIX6 [11] = biological target: T11, SIX6 (Homo sapiens, UniProt O95475 114-200, L167V)
T11 sequence: T1 sequence with I54V

SIX6 [12] = biological target: T12, SIX6 (Homo sapiens, UniProt O95475 114-200)
T12 sequence: T1 sequence with I54L

SIX6 [13] = biological target: T13, SIX6 (Homo sapiens, UniProt O95475 114-200, T165I)
T13 sequence: T1 sequence with T52I, I54L

Row | Sequence | binding signal (SIX6 [1]) | binding signal (SIX6 [2]) | binding signal (SIX6 [3]) | binding signal (SIX6 [4]) | binding signal (SIX6 [5]) | binding signal (SIX6 [6]) | binding signal (SIX6 [7]) | binding signal (SIX6 [8]) | binding signal (SIX6 [9]) | binding signal (SIX6 [10]) | binding signal (SIX6 [11]) | binding signal (SIX6 [12]) | binding signal (SIX6 [13])
1 | CTGTATCA | 11.2 upbm affinity estimate (log intensity, higher = more binding, comparable within an allelic series) | 10.3 upbm affinity estimate (log intensity, higher = more binding, comparable within an allelic series) | 11.2 upbm affinity estimate (log intensity, higher = more binding, comparable within an allelic series) | 9.69 upbm affinity estimate (log intensity, higher = more binding, comparable within an allelic series) | 10.6 upbm affinity estimate (log intensity, higher = more binding, comparable within an allelic series) | 10.9 upbm affinity estimate (log intensity, higher = more binding, comparable within an allelic series) | 10.3 upbm affinity estimate (log intensity, higher = more binding, comparable within an allelic series) | 11.1 upbm affinity estimate (log intensity, higher = more binding, comparable within an allelic series) | 11.1 upbm affinity estimate (log intensity, higher = more binding, comparable within an allelic series) | 11.1 upbm affinity estimate (log intensity, higher = more binding, comparable within an allelic series) | 10.9 upbm affinity estimate (log intensity, higher = more binding, comparable within an allelic series) | 10.9 upbm affinity estimate (log intensity, higher = more binding, comparable within an allelic series) | 10.9 upbm affinity estimate (log intensity, higher = more binding, comparable within an allelic series)
2 | CGCCCACC | 9.03 upbm affinity estimate (log intensity, higher = more binding, comparable within an allelic series) | 9.02 upbm affinity estimate (log intensity, higher = more binding, comparable within an allelic series) | 9.04 upbm affinity estimate (log intensity, higher = more binding, comparable within an allelic series) | 9.15 upbm affinity estimate (log intensity, higher = more binding, comparable within an allelic series) | 9.04 upbm affinity estimate (log intensity, higher = more binding, comparable within an allelic series) | 9.02 upbm affinity estimate (log intensity, higher = more binding, comparable within an allelic series) | 9.17 upbm affinity estimate (log intensity, higher = more binding, comparable within an allelic series) | 9.11 upbm affinity estimate (log intensity, higher = more binding, comparable within an allelic series) | 9.21 upbm affinity estimate (log intensity, higher = more binding, comparable within an allelic series) | 9.07 upbm affinity estimate (log intensity, higher = more binding, comparable within an allelic series) | 9.06 upbm affinity estimate (log intensity, higher = more binding, comparable within an allelic series) | 9.1 upbm affinity estimate (log intensity, higher = more binding, comparable within an allelic series) | 9.03 upbm affinity estimate (log intensity, higher = more binding, comparable within an allelic series)
3 | GCAGTGGC | 8.87 upbm affinity estimate (log intensity, higher = more binding, comparable within an allelic series) | 8.89 upbm affinity estimate (log intensity, higher = more binding, comparable within an allelic series) | 8.95 upbm affinity estimate (log intensity, higher = more binding, comparable within an allelic series) | 8.89 upbm affinity estimate (log intensity, higher = more binding, comparable within an allelic series) | 8.96 upbm affinity estimate (log intensity, higher = more binding, comparable within an allelic series) | 8.94 upbm affinity estimate (log intensity, higher = more binding, comparable within an allelic series) | 8.96 upbm affinity estimate (log intensity, higher = more binding, comparable within an allelic series) | 8.99 upbm affinity estimate (log intensity, higher = more binding, comparable within an allelic series) | 8.93 upbm affinity estimate (log intensity, higher = more binding, comparable within an allelic series) | 8.93 upbm affinity estimate (log intensity, higher = more binding, comparable within an allelic series) | 8.89 upbm affinity estimate (log intensity, higher = more binding, comparable within an allelic series) | 8.98 upbm affinity estimate (log intensity, higher = more binding, comparable within an allelic series) | 8.94 upbm affinity estimate (log intensity, higher = more binding, comparable within an allelic series)
4 | ATGTATCA | 11.4 upbm affinity estimate (log intensity, higher = more binding, comparable within an allelic series) | 10.6 upbm affinity estimate (log intensity, higher = more binding, comparable within an allelic series) | 11.5 upbm affinity estimate (log intensity, higher = more binding, comparable within an allelic series) | 10.1 upbm affinity estimate (log intensity, higher = more binding, comparable within an allelic series) | 11 upbm affinity estimate (log intensity, higher = more binding, comparable within an allelic series) | 11.2 upbm affinity estimate (log intensity, higher = more binding, comparable within an allelic series) | 10.6 upbm affinity estimate (log intensity, higher = more binding, comparable within an allelic series) | 11.5 upbm affinity estimate (log intensity, higher = more binding, comparable within an allelic series) | 11.3 upbm affinity estimate (log intensity, higher = more binding, comparable within an allelic series) | 11.4 upbm affinity estimate (log intensity, higher = more binding, comparable within an allelic series) | 11.2 upbm affinity estimate (log intensity, higher = more binding, comparable within an allelic series) | 11.2 upbm affinity estimate (log intensity, higher = more binding, comparable within an allelic series) | 11.3 upbm affinity estimate (log intensity, higher = more binding, comparable within an allelic series)
5 | ATTATACC | 10.8 upbm affinity estimate (log intensity, higher = more binding, comparable within an allelic series) | 10.3 upbm affinity estimate (log intensity, higher = more binding, comparable within an allelic series) | 10.7 upbm affinity estimate (log intensity, higher = more binding, comparable within an allelic series) | 10.1 upbm affinity estimate (log intensity, higher = more binding, comparable within an allelic series) | 10.5 upbm affinity estimate (log intensity, higher = more binding, comparable within an allelic series) | 10.8 upbm affinity estimate (log intensity, higher = more binding, comparable within an allelic series) | 10.3 upbm affinity estimate (log intensity, higher = more binding, comparable within an allelic series) | 10.8 upbm affinity estimate (log intensity, higher = more binding, comparable within an allelic series) | 10.8 upbm affinity estimate (log intensity, higher = more binding, comparable within an allelic series) | 10.7 upbm affinity estimate (log intensity, higher = more binding, comparable within an allelic series) | 10.5 upbm affinity estimate (log intensity, higher = more binding, comparable within an allelic series) | 10.7 upbm affinity estimate (log intensity, higher = more binding, comparable within an allelic series) | 10.6 upbm affinity estimate (log intensity, higher = more binding, comparable within an allelic series)
6 | CTGATACC | 11.3 upbm affinity estimate (log intensity, higher = more binding, comparable within an allelic series) | 10.4 upbm affinity estimate (log intensity, higher = more binding, comparable within an allelic series) | 11.3 upbm affinity estimate (log intensity, higher = more binding, comparable within an allelic series) | 9.63 upbm affinity estimate (log intensity, higher = more binding, comparable within an allelic series) | 10.6 upbm affinity estimate (log intensity, higher = more binding, comparable within an allelic series) | 11 upbm affinity estimate (log intensity, higher = more binding, comparable within an allelic series) | 10.4 upbm affinity estimate (log intensity, higher = more binding, comparable within an allelic series) | 11.4 upbm affinity estimate (log intensity, higher = more binding, comparable within an allelic series) | 11.4 upbm affinity estimate (log intensity, higher = more binding, comparable within an allelic series) | 11.4 upbm affinity estimate (log intensity, higher = more binding, comparable within an allelic series) | 11 upbm affinity estimate (log intensity, higher = more binding, comparable within an allelic series) | 11.1 upbm affinity estimate (log intensity, higher = more binding, comparable within an allelic series) | 11.1 upbm affinity estimate (log intensity, higher = more binding, comparable within an allelic series)
7 | TGTATCAA | 11.2 upbm affinity estimate (log intensity, higher = more binding, comparable within an allelic series) | 10.4 upbm affinity estimate (log intensity, higher = more binding, comparable within an allelic series) | 11.2 upbm affinity estimate (log intensity, higher = more binding, comparable within an allelic series) | 9.94 upbm affinity estimate (log intensity, higher = more binding, comparable within an allelic series) | 10.7 upbm affinity estimate (log intensity, higher = more binding, comparable within an allelic series) | 11 upbm affinity estimate (log intensity, higher = more binding, comparable within an allelic series) | 10.4 upbm affinity estimate (log intensity, higher = more binding, comparable within an allelic series) | 11.3 upbm affinity estimate (log intensity, higher = more binding, comparable within an allelic series) | 11.2 upbm affinity estimate (log intensity, higher = more binding, comparable within an allelic series) | 11.3 upbm affinity estimate (log intensity, higher = more binding, comparable within an allelic series) | 11 upbm affinity estimate (log intensity, higher = more binding, comparable within an allelic series) | 11.1 upbm affinity estimate (log intensity, higher = more binding, comparable within an allelic series) | 11.1 upbm affinity estimate (log intensity, higher = more binding, comparable within an allelic series)
8 | GGCCGGAA | 9.02 upbm affinity estimate (log intensity, higher = more binding, comparable within an allelic series) | 8.91 upbm affinity estimate (log intensity, higher = more binding, comparable within an allelic series) | 8.94 upbm affinity estimate (log intensity, higher = more binding, comparable within an allelic series) | 9.01 upbm affinity estimate (log intensity, higher = more binding, comparable within an allelic series) | 8.98 upbm affinity estimate (log intensity, higher = more binding, comparable within an allelic series) | 9 upbm affinity estimate (log intensity, higher = more binding, comparable within an allelic series) | 8.95 upbm affinity estimate (log intensity, higher = more binding, comparable within an allelic series) | 8.98 upbm affinity estimate (log intensity, higher = more binding, comparable within an allelic series) | 9.04 upbm affinity estimate (log intensity, higher = more binding, comparable within an allelic series) | 8.94 upbm affinity estimate (log intensity, higher = more binding, comparable within an allelic series) | 9.02 upbm affinity estimate (log intensity, higher = more binding, comparable within an allelic series) | 8.92 upbm affinity estimate (log intensity, higher = more binding, comparable within an allelic series) | 8.95 upbm affinity estimate (log intensity, higher = more binding, comparable within an allelic series)
9 | GCCTTCGC | 8.84 upbm affinity estimate (log intensity, higher = more binding, comparable within an allelic series) | 9.04 upbm affinity estimate (log intensity, higher = more binding, comparable within an allelic series) | 8.95 upbm affinity estimate (log intensity, higher = more binding, comparable within an allelic series) | 9.09 upbm affinity estimate (log intensity, higher = more binding, comparable within an allelic series) | 8.82 upbm affinity estimate (log intensity, higher = more binding, comparable within an allelic series) | 9.06 upbm affinity estimate (log intensity, higher = more binding, comparable within an allelic series) | 8.98 upbm affinity estimate (log intensity, higher = more binding, comparable within an allelic series) | 8.83 upbm affinity estimate (log intensity, higher = more binding, comparable within an allelic series) | 8.96 upbm affinity estimate (log intensity, higher = more binding, comparable within an allelic series) | 8.83 upbm affinity estimate (log intensity, higher = more binding, comparable within an allelic series) | 8.91 upbm affinity estimate (log intensity, higher = more binding, comparable within an allelic series) | 8.85 upbm affinity estimate (log intensity, higher = more binding, comparable within an allelic series) | 8.83 upbm affinity estimate (log intensity, higher = more binding, comparable within an allelic series)
10 | AAGTATCA | 11.3 upbm affinity estimate (log intensity, higher = more binding, comparable within an allelic series) | 10.3 upbm affinity estimate (log intensity, higher = more binding, comparable within an allelic series) | 11.2 upbm affinity estimate (log intensity, higher = more binding, comparable within an allelic series) | 9.85 upbm affinity estimate (log intensity, higher = more binding, comparable within an allelic series) | 10.6 upbm affinity estimate (log intensity, higher = more binding, comparable within an allelic series) | 11 upbm affinity estimate (log intensity, higher = more binding, comparable within an allelic series) | 10.3 upbm affinity estimate (log intensity, higher = more binding, comparable within an allelic series) | 11.2 upbm affinity estimate (log intensity, higher = more binding, comparable within an allelic series) | 11.1 upbm affinity estimate (log intensity, higher = more binding, comparable within an allelic series) | 11.2 upbm affinity estimate (log intensity, higher = more binding, comparable within an allelic series) | 11 upbm affinity estimate (log intensity, higher = more binding, comparable within an allelic series) | 10.9 upbm affinity estimate (log intensity, higher = more binding, comparable within an allelic series) | 11 upbm affinity estimate (log intensity, higher = more binding, comparable within an allelic series)
11 | GTGTATCA | 11.5 upbm affinity estimate (log intensity, higher = more binding, comparable within an allelic series) | 10.5 upbm affinity estimate (log intensity, higher = more binding, comparable within an allelic series) | 11.4 upbm affinity estimate (log intensity, higher = more binding, comparable within an allelic series) | 9.86 upbm affinity estimate (log intensity, higher = more binding, comparable within an allelic series) | 10.9 upbm affinity estimate (log intensity, higher = more binding, comparable within an allelic series) | 11.2 upbm affinity estimate (log intensity, higher = more binding, comparable within an allelic series) | 10.5 upbm affinity estimate (log intensity, higher = more binding, comparable within an allelic series) | 11.5 upbm affinity estimate (log intensity, higher = more binding, comparable within an allelic series) | 11.4 upbm affinity estimate (log intensity, higher = more binding, comparable within an allelic series) | 11.4 upbm affinity estimate (log intensity, higher = more binding, comparable within an allelic series) | 11.2 upbm affinity estimate (log intensity, higher = more binding, comparable within an allelic series) | 11.3 upbm affinity estimate (log intensity, higher = more binding, comparable within an allelic series) | 11.2 upbm affinity estimate (log intensity, higher = more binding, comparable within an allelic series)
